Here are results for ten compounds from PubChem BioAssay (NCI).

Compounds without any hit were thinned out: in the full panel of roughly 79,000, 15% have a hit. Values without a mark were called inactive. Calls of active or inactive are those of the source. No stated cut-off is given here; in the data, active means growth inhibition above about 70%; inactive means the rest.

Assay [1] can be described thus: NCI Yeast Anticancer Drug Screen. Data for the rad50 strain (AID 155).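 Further: 0% = growth of vehicle-only cultures of the same strain.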 To be noted: S. cerevisiae rad50 strain growth inhibition, hits give high values. The procedure, abridged:
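Compounds were tested on a yeast strain with an engineered DNA damage repair alteration; the reported value is growth inhibition normalised to vehicle treatment.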

Assay [2] in a line: NCI Yeast Anticancer Drug Screen. Data for the mec2-1 strain (AID 157). To be noted: S. cerevisiae mec2-1 strain, hits give high values. Summed up:
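Each compound was tested on mec2-1 yeast, a strain altered in DNA damage repair or cell cycle control. Growth inhibition is reported relative to vehicle.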

Assay [3] can be described thus: NCI Yeast Anticancer Drug Screen. Data for the sgs1 mgt1 strain (AID 161).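 Further: 0% = growth of cultures given vehicle only.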 The settings on record: S. cerevisiae sgs1 mgt1 strain, hits give high values. The procedure, abridged:
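Genetically altered yeast, compound exposure, growth inhibition relative to vehicle.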

A short description of assay [4]: NCI Yeast Anticancer Drug Screen. Data for the cln2 rad14 strain (AID 165).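 Further: 0% = growth equal to vehicle treated cultures.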 To be noted: S. cerevisiae cln2 rad14 strain, hits give high values. Summed up: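 Test compounds were added to cln2 rad14 yeast cultures; inhibition of growth was then determined by comparison with vehicle treatment.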
Assay [5] can be described thus: NCI Yeast Anticancer Drug Screen. Data for the bub3 strain (AID 167). To be noted: S. cerevisiae bub3 mutant strain, hits give high values. Summed up: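 Growth of a checkpoint-deficient yeast mutant is measured after compound exposure. Values represent inhibition relative to vehicle.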
A short description of assay [6]: NCI Yeast Anticancer Drug Screen. Data for the mlh1 rad18 strain (AID 175). To be noted: S. cerevisiae mlh1 rad18 strain growth inhibition, hits give high values. Summed up: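 Inhibition values reflect reduced growth of mutant yeast versus vehicle-treated controls following compound exposure; the mutations affect DNA damage repair.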
Setting [7] is: at 5.0 µM (retest, dose inferred, filed as 0.5).
[8] abbreviates: at 50.0 µM (retest, dose inferred, filed as 5.0).

In the case of `Cc1cc2c(=O)[nH]c(N)nc2nc1C`, the growth inhibition in assay [1] (setting [7]) is -7%; in assay [1] (setting [8]), 11%; in assay [1] (at 50.0 µM), -9.45%; in assay [2] (setting [7]) it was 1%; in assay [2] (setting [8]), -15%; in assay [2] (at 50.0 µM) it was -17.5%. Moreover, the growth inhibition in assay [3] (setting [7]) is -13%; in assay [3] (setting [8]), -13%; in assay [3] (at 50.0 µM), -25%; in assay [4] (setting [7]) it was -2%; in assay [4] (setting [8]), -5%; in assay [4] (at 50.0 µM) it was 15.1%. Further, the growth inhibition in assay [5] (setting [7]) was -5%; in assay [5] (setting [8]), 3%; in assay [5] (at 50.0 µM) it was -8.85%; in assay [6] (setting [7]), -21%; in assay [6] (setting [8]), -2%; in assay [6] (at 50.0 µM), -21.5%.
Regarding `COc1ccc(-c2cc3ccccc3c(=O)n2Cc2ccccc2)cc1`, the growth inhibition in assay [1] (setting [7]) was 8%; in assay [1] (setting [8]) it was 66%; in assay [1] (at 50.0 µM), 78.3% (active); in assay [2] (setting [7]), 11%; in assay [2] (setting [8]) it was 74% (active); in assay [2] (at 50.0 µM) it was 88.4% (active). Besides, the growth inhibition was 13% in assay [3] (setting [7]); 73% (active) in assay [3] (setting [8]); 83.7% (active) in assay [3] (at 50.0 µM); 6% in assay [4] (setting [7]); 57% in assay [4] (setting [8]); 74% (active) in assay [4] (at 50.0 µM). Moreover, the growth inhibition is 8% in assay [5] (setting [7]); 63% in assay [5] (setting [8]); 89.3% (active) in assay [5] (at 50.0 µM); 11% in assay [6] (setting [7]); 66% in assay [6] (setting [8]); 79.3% (active) in assay [6] (at 50.0 µM).
With `OCCc1ccccc1C(c1ccccc1)c1ccccc1`, the growth inhibition is 5% in assay [1] (setting [7]); 98% (active) in assay [1] (setting [8]); 99.3% (active) in assay [1] (at 50.0 µM); -4% in assay [2] (setting [7]); 99% (active) in assay [2] (setting [8]); 99.4% (active) in assay [2] (at 50.0 µM). In addition, the growth inhibition in assay [3] (setting [7]) is 1%; in assay [3] (setting [8]), -16%; in assay [3] (at 50.0 µM), 99.2% (active); in assay [4] (setting [7]) it was 8%; in assay [4] (setting [8]) it was 99% (active); in assay [4] (at 50.0 µM), 98.8% (active). The growth inhibition was 0% in assay [5] (setting [7]); 99% (active) in assay [5] (setting [8]); 99.2% (active) in assay [5] (at 50.0 µM); 4% in assay [6] (setting [7]); 99% (active) in assay [6] (setting [8]); 98.9% (active) in assay [6] (at 50.0 µM).
Turning to `CCCCN(CCC(=O)O)c1ccc(/C=C\c2ccnc3ccccc23)cc1`, the growth inhibition in assay [1] (setting [7]) was 8%; in assay [1] (setting [8]), 89% (active); in assay [1] (at 50.0 µM) it was 94.2% (active); in assay [2] (setting [7]) it was 6%; in assay [2] (setting [8]), 89% (active); in assay [2] (at 50.0 µM), 93.5% (active). Moreover, the growth inhibition was 21% in assay [3] (setting [7]); 90% (active) in assay [3] (setting [8]); 95.6% (active) in assay [3] (at 50.0 µM); 15% in assay [4] (setting [7]); 82% (active) in assay [4] (setting [8]); 88.7% (active) in assay [4] (at 50.0 µM). For the same compound, the growth inhibition is -2% in assay [5] (setting [7]); 68% in assay [5] (setting [8]); 96.3% (active) in assay [5] (at 50.0 µM); 0% in assay [6] (setting [7]); 89% (active) in assay [6] (setting [8]); 93% (active) in assay [6] (at 50.0 µM).
Consider `CC1=C(\C=C/C(C)=N/N=C(C)\C=C\C2=C(C)CCCC2(C)C)C(C)(C)CCC1`, for which the growth inhibition in assay [1] (setting [7]) was 3%; in assay [1] (setting [8]), 31%; in assay [1] (at 50.0 µM) it was 70.8% (active); in assay [2] (setting [7]) it was 9%; in assay [2] (setting [8]) it was 52%; in assay [2] (at 50.0 µM), 28.7%. Besides, the growth inhibition in assay [3] (setting [7]) was 27%; in assay [3] (setting [8]) it was 51%; in assay [3] (at 50.0 µM), 71% (active); in assay [4] (setting [7]), 3%; in assay [4] (setting [8]) it was 7%; in assay [4] (at 50.0 µM) it was 28.2%. The growth inhibition is -2% in assay [5] (setting [7]); 4% in assay [5] (setting [8]); 23.7% in assay [5] (at 50.0 µM); 24% in assay [6] (setting [7]); 49% in assay [6] (setting [8]); 44.2% in assay [6] (at 50.0 µM).
With `OCCC1CCN(CC/C=C2/c3ccc(F)cc3Sc3ccc(C(F)(F)F)cc32)CC1`, the growth inhibition in assay [1] (setting [7]) was 26%; in assay [1] (setting [8]) it was 59%; in assay [1] (at 50.0 µM) it was 37.4%; in assay [2] (setting [7]), 7%; in assay [2] (setting [8]) it was 45%; in assay [2] (at 50.0 µM), 62.9%. Besides, the growth inhibition in assay [3] (setting [7]) was 21%; in assay [3] (setting [8]) it was 68%; in assay [3] (at 50.0 µM), 82.6% (active); in assay [4] (setting [7]) it was 18%; in assay [4] (setting [8]) it was 52%; in assay [4] (at 50.0 µM), 71.4% (active). Also, the growth inhibition in assay [5] (setting [7]) was 4%; in assay [5] (setting [8]), 38%; in assay [5] (at 50.0 µM), 64.5%; in assay [6] (setting [7]), 24%; in assay [6] (setting [8]), 56%; in assay [6] (at 50.0 µM), 88.2% (active).
Take `CC(C)/C(Cl)=N\OC(=O)Nc1cccc(F)c1`: the growth inhibition in assay [1] (setting [7]) was 14%; in assay [1] (setting [8]), 65%; in assay [1] (at 50.0 µM), -5.85%; in assay [2] (setting [7]), -7%; in assay [2] (setting [8]), 45%; in assay [2] (at 50.0 µM), 63%. Also, the growth inhibition is -6% in assay [3] (setting [7]); 96% (active) in assay [3] (setting [8]); 82.9% (active) in assay [3] (at 50.0 µM); 41% in assay [4] (setting [7]); 28% in assay [4] (setting [8]); 25.9% in assay [4] (at 50.0 µM). In addition, the growth inhibition is -13% in assay [5] (setting [7]); 82% (active) in assay [5] (setting [8]); 69.7% in assay [5] (at 50.0 µM); -3% in assay [6] (setting [7]); 28% in assay [6] (setting [8]); 50.8% in assay [6] (at 50.0 µM).
Turning to `CCOc1ccc2nc(NC(=O)c3c/c(=N\NC(=O)C[N+](C)(C)C)c4ccc(O)cc4o3)sc2c1`, the growth inhibition is 57% in assay [1] (setting [7]); 64% in assay [1] (setting [8]); 99.3% (active) in assay [1] (at 50.0 µM); 28% in assay [2] (setting [7]); 53% in assay [2] (setting [8]); 99.6% (active) in assay [2] (at 50.0 µM). Moreover, the growth inhibition is 33% in assay [3] (setting [7]); 65% in assay [3] (setting [8]); 99.3% (active) in assay [3] (at 50.0 µM); 13% in assay [4] (setting [7]); 61% in assay [4] (setting [8]); 98.6% (active) in assay [4] (at 50.0 µM). The growth inhibition in assay [5] (setting [7]) was 62%; in assay [5] (setting [8]) it was 62%; in assay [5] (at 50.0 µM), 99.3% (active); in assay [6] (setting [7]), 41%; in assay [6] (setting [8]) it was 52%; in assay [6] (at 50.0 µM) it was 99.2% (active).
On to `COc1ccc2c(c1)[n+]([O-])c(-c1ccc(Cl)c(Cl)c1)c(N)[n+]2[O-]`, for which the growth inhibition is 23% in assay [1] (setting [7]); 98% (active) in assay [1] (setting [8]); 99.5% (active) in assay [1] (at 50.0 µM); 26% in assay [2] (setting [7]); 99% (active) in assay [2] (setting [8]); 99.5% (active) in assay [2] (at 50.0 µM). The growth inhibition in assay [3] (setting [7]) was 29%; in assay [3] (setting [8]), 99% (active); in assay [3] (at 50.0 µM), 99.7% (active); in assay [4] (setting [7]) it was 38%; in assay [4] (setting [8]), 98% (active); in assay [4] (at 50.0 µM) it was 99.3% (active). The growth inhibition was 76% (active) in assay [5] (setting [7]); 99% (active) in assay [5] (setting [8]); 99.6% (active) in assay [5] (at 50.0 µM); 71% (active) in assay [6] (setting [7]); 99% (active) in assay [6] (setting [8]); 99.4% (active) in assay [6] (at 50.0 µM).
For the compound `CC(=O)Nc1ccc(C(=O)C(C)Br)cc1` (stereo not given), the growth inhibition in assay [1] (setting [7]) was 38%; in assay [1] (setting [8]), 99% (active); in assay [1] (at 50.0 µM), 62.8%; in assay [2] (setting [7]) it was 28%; in assay [2] (setting [8]), 99% (active); in assay [2] (at 50.0 µM), 81.8% (active). Besides, the growth inhibition in assay [3] (setting [7]) was 43%; in assay [3] (setting [8]), 99% (active); in assay [3] (at 50.0 µM), 80.5% (active); in assay [4] (setting [7]), 24%; in assay [4] (setting [8]), 98% (active); in assay [4] (at 50.0 µM) it was 23.6%. For the same compound, the growth inhibition in assay [5] (setting [7]) is 30%; in assay [5] (setting [8]), 99% (active); in assay [5] (at 50.0 µM), 66.1%; in assay [6] (setting [7]), 40%; in assay [6] (setting [8]), 99% (active); in assay [6] (at 50.0 µM), -30.8%.
